Laboratory results reported in the antibiotic and cytotoxicity screens of Wong et al. (2023).
About 3,300 (8.5%) of roughly 39,000 compounds were called active. Many of the other results were omitted from the sample, so actives are more common in it than they were.

Test system: HepG2
Experiment: cytotoxicity call (relative viability < 0.9)
Settings: 10 µM

| SMILES | cytotoxicity call |
| --- | --- |
| CN(C[C@@H](O)CN)S(=O)(=O)c1ccccc1 | inactive |
| CN1C(=O)c2cc(NS(C)(=O)=O)ccc2OC[C@@H]2O[C@H](CC(=O)N3CCOCC3)CC[C@@H]21 | inactive |
| C[C@H](C(=O)O)N1CCCCC1 | inactive |
| COc1ccc(CN(C)C[C@@H]2OCCCC[C@H](C)Oc3ccc(NS(=O)(=O)c4cccs4)cc3C(=O)N([C@H](C)CO)C[C@@H]2C)cc1 | inactive |
| CCN1CCN(C(=O)CN2C(=O)c3ccccc3S2(=O)=O)CC1 | inactive |
| C[C@@H]1CCCCO[C@@H](CN(C)CC2CC2)[C@H](C)CN([C@@H](C)CO)C(=O)c2cc(NC(=O)CCC(F)(F)F)ccc2O1 | inactive |
| C[C@H](CO)N1C[C@H](C)[C@@H](CN(C)C(=O)Nc2ccc(F)cc2)Oc2ccc(NC(=O)Nc3ccc(C(F)(F)F)cc3)cc2C1=O | inactive |
| CCCNC(=O)[C@@]1(c2ccc([N+](=O)[O-])cc2)CC(=O)N(CC23CC4CC(CC(C4)C2)C3)[C@@H]1c1ccc(CO)cc1I | inactive |
| C[C@H](CO)N1C[C@H](C)[C@@H](CN(C)S(=O)(=O)c2ccc(Cl)cc2)Oc2ccc(NS(C)(=O)=O)cc2CC1=O | inactive |
| COc1ccc2c3c([nH]c2c1)[C@@H](CO)N(C[C@]13CCN(CC1)C(=O)Nc1ccccc1)C(=O)Nc1ccc(cc1)F | inactive |
| C[C@]1(C(=O)NCC(F)(F)F)c2ccccc2C(=O)N(Cc2cc(F)cc(C(F)(F)F)c2)[C@H]1c1ccc(CO)cc1 | inactive |
| C[C@H](CO)N1C[C@H](C)[C@@H](CN(C)C(=O)Nc2ccc(F)cc2)OCCCC[C@H](C)Oc2ccc(NC(=O)Nc3ccccc3)cc2C1=O | inactive |
| C[C@H](CO)N1C[C@H](C)[C@@H](CN(C)Cc2ccc3c(c2)OCO3)Oc2ccc(NC(=O)Nc3ccc(C(F)(F)F)cc3)cc2C1=O | active |
| CN1C(=O)c2cc(NC(=O)C3CCCC3)ccc2OC[C@H]2O[C@@H](CC(=O)NCCc3ccncc3)CC[C@H]21 | inactive |
| C[C@@H]1CCCCO[C@@H](CN(C)C(=O)c2ccncc2)[C@H](C)CN([C@H](C)CO)C(=O)c2cc(NS(=O)(=O)c3ccc(Cl)cc3)ccc2O1 | inactive |
| COc1cccc(OCc2ccc(Cn3nc(NC(=O)Nc4c(OC)cccc4OC)c4ccccc43)cc2)c1 | inactive |
| CC(C)NC(=O)N(C)C[C@H]1Oc2ccc(NS(=O)(=O)c3ccc(Cl)cc3)cc2CC(=O)N([C@H](C)CO)C[C@H]1C | inactive |
| C[C@@H]1CCCCO[C@@H](CN(C)C(=O)Nc2cccc3ccccc23)[C@@H](C)CN([C@H](C)CO)C(=O)c2cc(NS(=O)(=O)c3cn(C)cn3)ccc2O1 | inactive |
| O=c1[nH]cc(N2CCCCC2)c(=O)[nH]1 | inactive |
| C[C@@H]1CN([C@@H](C)CO)C(=O)Cc2cc(NC(=O)Nc3cccc4ccccc34)ccc2O[C@@H]1CN(C)Cc1ccccc1 | active |
| Cc1ccc(S(=O)(=O)N(C)C[C@H]2Oc3ccc(NS(=O)(=O)c4ccc(F)cc4)cc3CC(=O)N([C@@H](C)CO)C[C@@H]2C)cc1 | active |
| C[C@@H]1CCCCO[C@@H](CN(C)C(=O)Nc2ccc(F)cc2)[C@H](C)CN([C@@H](C)CO)C(=O)c2cc(NC(=O)Nc3ccc(F)cc3)ccc2O1 | inactive |

| SMILES | cytotoxicity call |
| --- | --- |
| C[C@@H]1CN([C@H](C)CO)C(=O)c2cc(NS(=O)(=O)c3cccs3)ccc2O[C@@H](C)CCCCO[C@H]1CN(C)Cc1ccccc1 | inactive |
| C[C@H](CO)N1C[C@H](C)[C@@H](CN(C)C(=O)Nc2cc(F)ccc2F)Oc2cc(/C=C/c3ccccc3)ccc2S1(=O)=O | inactive |
| CN(C)CCCNC(=O)C[C@@H]1CC[C@H]2[C@@H](COC[C@@H](O)CN2C(=O)c2cc(Cl)cc(Cl)c2)O1 | inactive |
| CCN1CCC(N(C)S(=O)(=O)c2cn(C)c(=O)n(C)c2=O)CC1 | inactive |
| C[C@H]1CCCCO[C@@H](CN(C)Cc2ccc(C(F)(F)F)cc2)[C@@H](C)CN([C@@H](C)CO)C(=O)c2cc(NS(=O)(=O)c3cccs3)ccc2O1 | inactive |
| O=C(C[C@@H]1C[C@H]2c3cc(NC(=O)C4CCOCC4)ccc3O[C@H]2[C@@H](CO)O1)NCc1ccc2c(c1)OCO2 | inactive |
| C[C@@H]1CN([C@@H](C)CO)C(=O)c2cccc(NC(=O)Nc3cccc4ccccc34)c2O[C@H]1CN(C)S(=O)(=O)c1ccc(OC(F)(F)F)cc1 | active |
| Cc1ccc(S(=O)(=O)N2C[C@@H](O)COC[C@H]3O[C@H](CC(=O)NCCCN(C)C)CC[C@@H]32)cc1 | inactive |
| C[C@H]1CCCCO[C@H](CN(C)C(=O)CCC(F)(F)F)[C@@H](C)CN([C@@H](C)CO)C(=O)c2cc(NC(=O)Cc3ccccc3)ccc2O1 | active |
| CC(C)NC(=O)NCC[C@@H]1CC[C@@H](NC(=O)CN(C)C)[C@@H](CO)O1 | inactive |
| CCCCCCCCCCCC(=O)OCN1C(=O)CCc2ccc(OCCCCN3CCN(c4cccc(Cl)c4Cl)CC3)cc21 | inactive |
| CCCNC(=O)N(C)C[C@H]1Oc2cc(C#Cc3ccccn3)ccc2S(=O)(=O)N([C@@H](C)CO)C[C@@H]1C | inactive |
| Cc1ccc(S(=O)(=O)Nc2ccc3c(c2)C(=O)N([C@@H](C)CO)C[C@@H](C)[C@@H](CN(C)Cc2ccc(C(F)(F)F)cc2)OCCCC[C@@H](C)O3)cc1 | active |
| COCCNCc1ccc(-c2cc3nccc(Oc4ccc(NC(=S)NC(=O)Cc5ccc(F)cc5)cc4F)c3s2)nc1 | active |
| COc1ccc(NC(=O)Nc2ccc3c(c2)C(=O)N([C@H](C)CO)C[C@@H](C)[C@H](CN(C)CC2CC2)OCCCC[C@H](C)O3)cc1 | inactive |
| COc1ccc(S(=O)(=O)N(C)C[C@@H]2OCc3cnnn3CCCC(=O)N([C@H](C)CO)C[C@@H]2C)cc1 | inactive |
| COc1ccc(S(=O)(=O)Nc2ccc3c(c2)C(=O)N([C@@H](C)CO)C[C@@H](C)[C@@H](CN(C)S(=O)(=O)c2ccc(Cl)cc2)OCCCC[C@@H](C)O3)cc1 | inactive |
| O=C(C[C@@H]1CC[C@H]2[C@@H](COC[C@H](O)CN2C(=O)Nc2cccc(F)c2)O1)NCCCN1CCOCC1 | inactive |
| CC(C)c1cc(N2CC[C@@H](N)C2)nc(N)n1 | inactive |
| C[C@@H]1CN([C@@H](C)CO)C(=O)Cc2cc(NC(=O)Cc3ccccc3)ccc2O[C@@H]1CN(C)Cc1ccc(C(F)(F)F)cc1 | active |
| CCCNCC(O)COc1ccccc1C(=O)CCc1ccccc1.Cl (stereo not given) | active |
| COc1ccccc1CN1C(=O)c2ccccc2[C@](Cc2ccccc2I)(C(=O)NC2CC2)[C@@H]1c1ccc(CO)cc1 | active |

| SMILES | cytotoxicity call |
| --- | --- |
| C[C@H](CO)N1C[C@H](C)[C@H](CN(C)CC2CCCCC2)OCCCC[C@H](C)Oc2ccc(NS(=O)(=O)c3ccc(Cl)cc3)cc2C1=O | active |
| Cc1ccc(S(=O)(=O)N(C)C[C@@H]2Oc3ccc(NS(=O)(=O)c4c(C)noc4C)cc3C(=O)N([C@H](C)CO)C[C@@H]2C)cc1 | inactive |
| COC(=O)C1=C(C)NC(C)=C(C(=O)OCC(C)C)[C@@H]1c1ccccc1[N+](=O)[O-] | inactive |
| CCOC(=O)C1=NNC[C@@H]1C(=O)OCC | inactive |
| C[C@@H]1CN([C@@H](C)CO)C(=O)c2cc(NC(=O)C3CCCCC3)ccc2O[C@@H](C)CCCCO[C@H]1CN(C)Cc1ccc(C(F)(F)F)cc1 | active |
| Cc1cc2n(n1)CCN(C(=O)[C@H]1CC[C@@H](N)C1)C2 | inactive |
| CCNc1nc(SCC(N)=O)nc(N2CCOCC2)n1 | inactive |
| C[C@H](CO)N1C[C@H](C)[C@@H](CN(C)S(=O)(=O)c2ccccc2)Oc2ccc(NC(=O)Nc3cccc4ccccc34)cc2C1=O | inactive |
| Cc1noc(C)c1S(=O)(=O)Nc1ccc2c(c1)CC(=O)N([C@@H](C)CO)C[C@H](C)[C@H](CN(C)S(=O)(=O)c1ccc(Cl)cc1)O2 | inactive |
| C[C@@H]1CCCCO[C@@H](CN(C)Cc2ccc3c(c2)OCO3)[C@H](C)CN([C@@H](C)CO)C(=O)c2cc(NC(=O)Nc3ccc4c(c3)OCO4)ccc2O1 | inactive |
| Cc1ccc(S(=O)(=O)N[C@@H](Cc2ccccc2)C(=O)NCCCn2cc(-c3ccc(C(=O)NO)s3)nn2)cc1 | inactive |
| COc1ccc(C#Cc2cccc(-c3nc(C(=O)N4CCN(Cc5ccccc5)CC4)cc4c3[C@H](CCO)N(S(=O)C(C)(C)C)C4)c2)cc1OC (stereo not given in full) | inactive |
| CC(C)NC(=O)Nc1ccc2c(c1)C(=O)N([C@H](C)CO)C[C@@H](C)[C@@H](CN(C)Cc1ccc(-c3ccccc3)cc1)O2 | inactive |
| C[C@@H]1CN([C@@H](C)CO)C(=O)CCCn2nncc2CO[C@H]1CN(C)S(=O)(=O)c1ccc(-c2ccccc2)cc1 | inactive |
| C[C@@H]1CCCCO[C@H](CN(C)Cc2ccncc2)[C@@H](C)CN([C@H](C)CO)C(=O)c2cc(NC(=O)Nc3ccc4c(c3)OCO4)ccc2O1 | inactive |
| C[C@H](CO)N1C[C@H](C)[C@H](CN(C)Cc2ccc(C(F)(F)F)cc2)Oc2ccc(NS(=O)(=O)c3ccc(Cl)cc3)cc2C1=O | active |
| C[C@@H]1CN([C@@H](C)CO)C(=O)c2cc(NS(=O)(=O)c3ccc(Cl)cc3)ccc2O[C@@H](C)CCCCO[C@H]1CN(C)CC1CCCCC1 | inactive |
| CN1C(=O)c2cc(NC(=O)c3ccc(C(F)(F)F)cc3)ccc2OC[C@@H]2O[C@H](CC(=O)NC3Cc4ccccc4C3)CC[C@@H]21 | inactive |
| O=C(CCCCCCC(=O)Nc1ccc([C@H]2C[C@@H](CSc3nc(-c4ccccc4)c(-c4ccccc4)o3)O[C@H](c3ccccc3)O2)cc1)NO | inactive |
| COc1ccc(S(=O)(=O)Nc2ccc3c(c2)C(=O)N([C@H](C)CO)C[C@@H](C)[C@H](CN(C)S(=O)(=O)c2ccc(Cl)cc2)OCCCC[C@@H](C)O3)cc1 | inactive |
| CCCCCCCCCCCCCCCC(=O)OCC(NC(=O)C(Cl)Cl)C(O)c1ccc([N+](=O)[O-])cc1 (stereo not given) | inactive |
